MRP resist rev: compounds reversing MRP-mediated drug resistance; actives 0.04% (n = 85,000); H69AR cells + 2 uM doxorubicin, CellTiter-Glo, 72 h; differential viability (reversal), % at 10 µM;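 active = viability drop by adding the cancer drug above about 55%, with treated viability meeting a 40% cutoff, limit read from the data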;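 also: viability without doxorubicin minus viability with 2 µM doxorubicin for each compound; larger differential means the compound sensitizes cells more to doxorubicin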
MRP-1 activ: MRP-1 activation; AID 799; H69AR cells + doxorubicin, viability rescue, CellTiter-Glo; viability increase, % at 10 µM; actives 0.61% (n = 140,000);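 active = viability gain under doxorubicin at or above a set limit, the compound median plus 3 SD, cut at about 4.7% in these data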;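 also: MRP-1 overexpressing cells given doxorubicin 25 µM after compound pretreatment; 18-22 h compound pretreatment then 72 h with doxorubicin before readout; 0% = doxorubicin-only wells and 100% = vehicle-treated cells without doxorubicin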
Phagocyt inh: inhibitors of macrophage phagocytosis; J774A.1 macrophage IgG-bead phagocytosis, imaging; inhibition, % at 5 µM; actives 0.07% (n = 110,000); AID 1029;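 active = inhibition above the mean of the plate negative controls plus 5 SD, cut at about 13% in these data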;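 also: phagocytic index as fraction of beads internalized from green versus red external bead signal; plate controls were DMSO negative control for no effect and cytochalasin-D positive control for full effect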
Numbers without * were called inactive; · = no result shown; [ ] = dose if it differs, or a comment. Only some compounds are listed: those with a hit (about 0.72% of all), similar ones and a draw of the others.

SMILES | MRP resist rev | MRP-1 activ | Phagocyt inh
CCCNC(=O)c1ccc(C2SCC(=O)N2CCc2ccccc2)cc1 (configuration not stated) | · | -2 | -3
COc1ccc(-c2cnnc(N/N=C/c3ccc(O)c(OC)c3)n2)cc1 | · | -3 | -7
COc1ccc(OC)c2[nH]c(=O)c(CCNC(=O)C(C)C)cc12 | -6 | 2 | 0
CCOC(=O)c1ccc(N2CN=C3SCC(=O)N3C2)cc1 | -1 | 5.8* | 2
Cc1nc(N2CCOCC2)c(C#N)c2c1COC(C)(C)C2 | -2 | -5 | ·
O=C(OCc1cc(=O)n2cc(Br)ccc2n1)c1ccc(Cl)c(S(=O)(=O)NCc2ccccc2)c1 | · | 2 | 0
O=C1CC(N2CCCN(C3CC(=O)N(c4ccc(F)cc4)C3=O)CC2)C(=O)N1c1ccc(F)cc1 (configuration not stated) | 9 | 8.3* | 1
COc1ccc(NS(=O)(=O)c2cc(NC(=O)CNC(=O)c3ccc(C)s3)ccc2Cl)cc1 | · | 14* | 1
CC(C)(C)c1nnc(SCC(=O)c2ccccc2)n(N)c1=O | · | -2 | -4
CC(C)c1ccc(NC(=O)COc2nncc3ccccc23)cc1 | · | 2 | -5
COC(=O)CCC/C=C1\SC[C@@H](NC(=O)c2ccccc2)C1NC(C)=O (some centres not stated) | · | 0 | 0
O=C(CCCOc1ccc(Cl)cc1Cl)NNC(=O)c1ccc(NC(=O)c2ccccc2)cc1 | · | 1 | 0
CCOC(=O)N1CCC2(CC1)CC(=O)c1c(ccc3oc(C(=O)O)c(C)c13)O2 | -5 | 0 | 0
C[C@]1(C(=O)NCc2cc(F)cc(C(F)(F)F)c2)C=C[C@@H](Cc2ccccc2)N1C(=O)c1ccccc1 | · | -3 | ·
CCC1SC2=NC(C)=C(C(=O)OCCOC)C(c3ccc(C(=O)OC)cc3)N2C1=O (configuration not stated) | 19 | 7.8* | 0
Cc1ccc(NC2=CC(=O)CC(c3ccccc3)C2)cc1 (configuration not stated) | · | -4 | -2
COc1cccc(/C=C2\SC(=O)N(CCC(=O)NNC(=O)c3ccccc3Cl)C2=O)c1 | · | 0 | ·
O=C(COc1ccc(S(=O)(=O)NCc2ccccc2)cc1Cl)NCC1CCCO1 (configuration not stated) | -12 | -4 | -1
CCSc1cc(N2CCOCC2)nc(-c2ccc(Cl)cc2)n1 | · | 0 | 1
Cc1ccc(/C=N/NC(=O)CSCc2ccc(Cl)cc2)cc1 | · | 6.3* | -1
CCCn1c(SCC#N)nc2c(c1=O)C1(CCCC1)Cc1ccccc1-2 | 4 | -4 | 0
Cc1noc(C)c1C(=O)Nc1ccc(F)c(F)c1 | 5 | -1 | 1
CC(C)(C)c1cc(Br)ccc1OCC(=O)Nc1ncn[nH]1 | 8 | 6.2* | -1
CCOc1ccccc1N(C(=O)c1snc(C(N)=O)c1N)C(C(=O)NCCC(C)C)c1ccco1 (configuration not stated) | -10 | 5.3* | 0
Cc1cccc(-n2c(N)cc(=O)nc2SCC(=O)Nc2nnc(C)s2)c1 | 1 | 5.7* | 0
SMILES | MRP resist rev | MRP-1 activ | Phagocyt inh
COc1ccc(C(=O)N2N=C(c3cccc(OC)c3)CC2(O)C(F)(F)F)cc1 (configuration not stated) | · | -2 | -2
O=C1CC(N2CCC(O)(c3ccc(Br)cc3)CC2)C(=O)N1c1ccc(Cl)cc1 (configuration not stated) | · | 6.3* | ·
O=C(CSc1nnc(COc2ccc(Cl)cc2)o1)N1c2ccccc2CCc2ccccc21 | -54 | 0 | 0
COc1ccc(S(=O)(=O)Nc2nc3ccccc3nc2NCc2ccc3c(c2)OCO3)cc1 | · | 1 | -1
NC(=O)[C@@H]1CCCNc2c(I)cc([N+](=O)[O-])cc2C(=O)N[C@@H](CCC(=O)O)C(=O)N[C@@H](CO)C(=O)N1 | · | 0 | ·
O=C1[C@@H]2C(Cc3ccc(O)cc3)NC3(C(=O)Nc4ccc(F)cc43)[C@@H]2C(=O)N1c1ccccc1 (some centres not stated) | 11 | 3 | -1
CCOC(=O)/C(=N\Nc1ccccc1Cl)N1CCN(C)CC1 | · | 0 | -3
CC/C(=N\NC(=O)C(N)=O)c1ccccc1O | · | 5.1* | 0
Cc1ccc(C(=O)NNC(=O)c2cccc(S(=O)(=O)N3CCN(c4ccccc4)CC3)c2)cc1 | · | 2 | -1
COc1ccc(NC(=O)CSc2ccccc2)cc1S(=O)(=O)N1CCCCC1 | · | 1 | ·
Nc1ccc(CC2SC(=O)NC2=O)cc1 (configuration not stated) | 13 | 9.4* | -1
CCOC(=O)c1c(NC(=O)c2cnn3c2NC(c2cccc(OC)c2)CC3C(F)(F)F)sc2c1CCCC2 (configuration not stated) | · | -1 | -10
CC(O)(CS(=O)(=O)Cc1ccccc1)C(=O)Nc1cccc(C(F)(F)F)c1 (configuration not stated) | · | 2 | ·
C=CCn1c(=O)c2c(C)c(C)sc2n2c(Nc3ccc(OC)cc3)nnc12 | 6 | 7.7* | -3
O=C(Cc1ccc(Cl)cc1)NC(=S)Nc1ccccc1N1CCOCC1 | · | -2 | -9
CC(=O)Nc1ccc(S(=O)(=O)N/N=C/c2ccc(C)s2)cc1 | · | 1 | -4
O=C(COc1ccc(N2C(=O)c3ccccc3C2=O)cc1)c1ccccc1 | · | -1 | -9
O=C(CS(=O)(=O)c1ccccc1)Nc1ccc(Br)cn1 | · | -1 | -5
Cc1nn(C)cc1/C=C1\SC(=S)NC1=O | · | -3 | 0
COc1ccccc1CNC(=S)NC1CCCC1 | · | 0 | -13
COc1ccc(C(=O)NC(NC(=O)c2ccc(OC)c(OC)c2)c2ccccc2F)cc1OC | · | -2 | 2
Cc1ccc(N/N=C(\C#N)C(N)=S)c(C)c1 | · | 8.2* | -1
O=C(COC(=O)CNC(=O)c1ccc(Cl)cc1)Nc1ccc(Cl)cc1C(F)(F)F | · | 1 | -3
O=C(Nc1ccc(S(=O)(=O)N2CCCCC2)cc1)C1CCCN(C(=O)c2ccc(Cl)cc2)C1 (configuration not stated) | · | -4 | -1
CCSc1nnc(NC(=O)COc2ccccc2)s1 | -6 | 0 | -2
SMILES | MRP resist rev | MRP-1 activ | Phagocyt inh
O=C(Nc1cccn(Cc2c(Cl)cccc2Cl)c1=O)c1c(Cl)cccc1Cl | · | 9.2* | ·
CCOC(=O)N1CCN(C(=O)CSc2nnc(COc3ccc(Cl)cc3)o2)CC1 | 2 | 5.8* | 0
COc1ccc(OCc2nc3ccc(S(=O)(=O)Nc4ccccc4Cl)cc3[nH]2)cc1 | · | 6.0* | -8
COc1ccc(C(=O)NCc2ccccc2)cc1Br | · | 2 | -8
COc1ccc(OC)c(NC(=O)c2cnc(Nc3ccccc3OC)c3ccccc23)c1 | · | -1 | -4
Cc1ccc(NC(=O)CCCCCCCCCCC2COCCO2)c(C)c1 (configuration not stated) | · | -2 | -6
Cc1cccc(C)c1C(OCCN(C)C)C1CCCCC1 (configuration not stated) | · | -5 | -1
Cc1cccc(N2CCN(C(=O)Cc3ccc(-n4c(=O)[nH]c5ccsc5c4=O)cc3)CC2)c1C | · | 3 | -2
COc1ccc(NC(=O)C2C(=O)NC3(C)CC2c2ccccc2O3)cc1 (configuration not stated) | 18 | 4.9* | -1
COc1ccc2oc(=O)c(/C(C)=N/NC(=O)c3ccncc3)cc2c1 | · | 1 | -1
Brc1ccc(OCc2nnc3n2CCC3)cc1 | · | 7.0* | -6
COc1ncnc2c1oc1nc(CC(C)C)c3c(c12)CCCC3 | -3 | 7.2* | 0
COC(=O)Nc1cccn(Cc2c(Cl)cccc2Cl)c1=O | · | 1 | ·
CC(=O)Nc1ccc(N2CCc3c(C)c(C#N)c4nc5ccccc5n4c32)cc1 | · | 1 | ·
CCOC(=O)c1sc(-c2ccccc2)cc1NC(=O)Nc1ccccc1 | · | 6.0* | -2

High-throughput results as filed in PubChem BioAssay.
